G9a block: inhibitors of human histone lysine methyltransferase G9a; G9a H3K9 monomethylation, AlphaScreen, 2 h; Q96KQ7; 350,000 tested, 8.8% active; Potency, µM (titrated, usually from 102 µM), most hits filed as inhibitors; note: nearly all actives have a fitted effect of over 75% in size
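G9a (20 nM) preincubated 15 min RT with compounds, then 500 nM biotinylated H3K9 peptide and 20 uM SAM added; 2 h RT reaction. Monomethyl-H3K9 product detected by AlphaScreen with anti-H3K9me1 antibody, streptavidin donor and anti-rabbit IgG acceptor beads.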
JMJD2A Tudor inh: inhibitors of human JMJD2A Tudor domain | AlphaScreen JMJD2A-Tudor / H3K4me3 peptide binding | Potency, µM (titrated, usually from 114 µM), usual class: inhibitors | 390,000 tested, 4.4% active; note: nearly all actives have a fitted effect of over 50% in size
Target sequence (O75164 whole entry, looked up, the tested form may be a part): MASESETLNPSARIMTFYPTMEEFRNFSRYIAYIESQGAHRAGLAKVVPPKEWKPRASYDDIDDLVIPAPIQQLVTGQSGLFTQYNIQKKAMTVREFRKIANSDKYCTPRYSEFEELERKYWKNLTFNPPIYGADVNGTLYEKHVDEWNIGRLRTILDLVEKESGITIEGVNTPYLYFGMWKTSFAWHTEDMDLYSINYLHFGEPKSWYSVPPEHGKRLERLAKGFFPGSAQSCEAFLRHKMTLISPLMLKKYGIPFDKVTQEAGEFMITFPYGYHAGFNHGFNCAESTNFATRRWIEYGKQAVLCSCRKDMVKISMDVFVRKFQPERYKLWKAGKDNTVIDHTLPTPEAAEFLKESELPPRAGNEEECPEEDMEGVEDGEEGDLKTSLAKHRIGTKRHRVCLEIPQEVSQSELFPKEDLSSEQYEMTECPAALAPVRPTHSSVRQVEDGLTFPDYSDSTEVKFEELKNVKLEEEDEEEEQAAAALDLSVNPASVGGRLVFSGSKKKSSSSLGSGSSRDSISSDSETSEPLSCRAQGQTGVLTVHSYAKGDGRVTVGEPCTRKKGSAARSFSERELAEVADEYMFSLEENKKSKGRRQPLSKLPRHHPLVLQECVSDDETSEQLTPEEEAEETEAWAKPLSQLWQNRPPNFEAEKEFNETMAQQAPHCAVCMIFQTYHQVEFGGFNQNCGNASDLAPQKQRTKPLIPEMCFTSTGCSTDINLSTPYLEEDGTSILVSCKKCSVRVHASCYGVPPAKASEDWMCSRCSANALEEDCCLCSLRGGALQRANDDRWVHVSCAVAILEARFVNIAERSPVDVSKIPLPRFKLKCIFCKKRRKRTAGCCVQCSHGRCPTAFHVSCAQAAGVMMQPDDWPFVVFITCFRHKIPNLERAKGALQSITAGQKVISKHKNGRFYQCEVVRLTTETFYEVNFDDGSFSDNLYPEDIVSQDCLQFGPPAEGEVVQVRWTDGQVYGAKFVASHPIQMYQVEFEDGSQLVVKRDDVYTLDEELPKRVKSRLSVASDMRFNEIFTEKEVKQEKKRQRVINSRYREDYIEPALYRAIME
HP1b binding inh: blocks HP1-beta chromodomain binding to methylated histone tails; AlphaScreen HP1-beta / biotin-H3K9me3 peptide binding; Potency, µM (titrated, usually from 114 µM), usual class: inhibitors; 390,000 tested, 0.56% active; AID 540317; note: nearly all actives have a fitted effect of over 70% in size
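Compound inhibition of the preformed complex between 50 nM HP1-beta and 50 nM biotinylated H3K9me3 peptide was read by AlphaScreen. Buffer was PBS pH 7.4 with 0.01% Tween-20. Incubations ran 30 min at room temperature, with 10 ug/mL donor/acceptor beads.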
Sfp inh: Sfp phosphopantetheinyl transferase inhibition; Q9F4F7; Biochemical Sfp PPTase activity, qHTS; Potency, µM, hits mostly inhibitors; 310,000 tested, 3.5% active;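 note: the enzyme is Sfp with the accession as filed and its product quenches rhodamine fluorescence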
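Fluorescence-quenching assay with 15 nM Sfp, 5 uM rhodamine-CoA and 12.5 uM BHQ-2-labelled ybbR peptide in pH 7.6 Hepes/MgCl2 buffer. Enzyme was pre-incubated with compound for 15 min at room temperature. Rate was taken from the 30-min fluorescence change (525/598 nm).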
BAZ2B inh: blocks human BAZ2B | Q9UIF8 | 360,000 tested, 4.4% active | AlphaScreen BAZ2B-H3K14Ac peptide displacement | Potency, µM (doses to about 114 µM), usual class: inhibitors; note: nearly all actives have a fitted effect of over 60% in size
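AlphaScreen luminescence quantifies BAZ2B engagement of H3K14Ac peptide; the protein and biotinylated peptide are both at 50 nM final, buffer PBS pH 7.4 with 0.01% Tween-20, all steps at room temperature.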
Numbers stand for hits; . = inactive; ? = inconclusive; / = no result given; ! = not active in a repeat; [ ] = dose if it differs, or a comment. This is a sample that favours compounds with a hit; in the whole collection about 12% have one here. Calls come from the whole dose curve; as a rule, active = well fitted curve in the direction sought with a large enough effect; inconclusive = small, poorly fitted or top-dose-only effect, or another doubt; inactive = no such curve, though single readings can be large; an effect the other way counts as inactive or inconclusive.

SMILES | G9a block | JMJD2A Tudor inh | HP1b binding inh | Sfp inh | BAZ2B inh
CN1C(=O)C(=O)/C(=C(/O)c2ccc(Br)cc2)C1c1ccc(F)cc1 (centres undefined) | 71µM | . | . | . | .
CC(C(=O)Nc1cccc([N+](=O)[O-])c1)[n+]1ccccc1 (centres undefined) | / | . | . | 20µM | ?
CC1CN(S(=O)(=O)c2cccc(C(=O)Nc3ccccc3N3CCCC3)c2)CC(C)O1 (centres undefined) | 50µM | ? | . | / | .
CCOC(=O)Cn1cc(/C=N/NC(=O)CC#N)c2ccccc21 | . | . | . | . | .
COc1cc(OC)c2ccc(=O)oc2c1C(CCN1CCCC1)c1ccc2c(c1)OCO2 (centres undefined) | .[12.7 µM] | . | . | . | .
O=C(NNc1cccc(Cl)n1)C1CC1 | . | . | . | . | .
CCc1ccc(NC(=O)[C@H](C)NC(=O)C2CCN(C(=O)[C@@H](N)CC(C)C)CC2)cc1 | ? | . | . | . | .
Cn1c(=S)c2[nH]c(SCCN)nc2n(C)c1=O | / | 1.1µM | . | / | /
CN(Cc1ccccc1)C(=S)NC(=O)c1ccc(-c2ccccc2)cc1 | . | . | . | . | .
COc1ccccc1N1CCN(C2CCN(C(=O)c3cccc(F)c3)CC2)CC1 | 8.9µM | 28µM | ? | . | 50µM
COc1ccc(NC(=O)CN2CCN(CC(=O)Nc3ccc(F)cc3)CC2)c(OC)c1 | . | . | . | . | .
Cc1ccc2c(CN3CCCCC3CCO)cc(=O)oc2c1 (centres undefined) | 25.1µM | . | . | . | .
CCC(Sc1nc(C)cc(=O)[nH]1)C(=O)Nc1nc2c(s1)CCCC2 (centres undefined) | 45µM | . | . | . | ?
CCCC(=O)Nc1nnc(SCC(=O)NCc2ccc3c(c2)OCO3)s1 | . | . | . | . | .
CC1(C)NC(C)(C)c2nonc2/C1=N\O | . | . | . | . | /
COc1ccc(/C(O)=C2/C(=O)C(=O)N(CCN(C)C)C2c2ccc(OC)c(OC)c2)c(C)c1 (centres undefined) | 40µM | . | . | . | .
O=C(C1=C(O)C(=O)N(CCN2CCOCC2)C1c1ccc([N+](=O)[O-])cc1)c1cc2ccccc2o1 (centres undefined) | 40µM | . | . | . | .
CC1CCCCC1NC(=O)CCS(=O)(=O)c1cc2c(cc1Cl)NC(=O)CO2 (centres undefined) | . | . | . | . | .
COc1ccc(Cc2n[nH]c(=S)n2NC(=O)Nc2ccc(Cl)c(Cl)c2)cc1 | ? | . | . | . | .
O=C(NNc1ccccn1)C(=O)NNS(=O)(=O)c1ccc(Cl)cc1 | . | . | . | . | 56.2µM
CCOc1ccc(Cc2nnc(SCC(N)=O)n2C)cc1 | .[12.7 µM] | . | . | . | .
O=S(=O)(Nc1ccc(N2CCCCC2)cc1)c1ccccc1F | 40µM | ? | ? | . | 50µM
CC(=O)Nc1ccc(Nc2nc(C)nc3c2oc2ccccc23)cc1 | .[12.7 µM] | . | . | . | .
CCOc1ccccc1N1CCN(C(=S)NCc2ccc(Cl)cc2)CC1 | / | . | . | . | .
COc1ccc(S(=O)(=O)N2CCCCCC2)cc1 | . | . | . | . | .
SMILES | G9a block | JMJD2A Tudor inh | HP1b binding inh | Sfp inh | BAZ2B inh
CCOc1ccc(C(=O)CCC(=O)N(CC)CC(=O)Nc2c(F)cccc2F)cc1 | ? | . | . | / | .
O=C(Nc1ccc(N2CCOCC2)cc1)C1CCN(S(=O)(=O)c2ccc3c(c2)OCCO3)CC1 | . | . | . | . | .
CCCOc1cccc(C2/C(=C(/O)c3ccncc3)C(=O)C(=O)N2CCCN(C)C)c1 (centres undefined) | .[12.7 µM] | / | / | . | .
CCc1nn(CC(=O)NCCCN2CCOCC2)c(=O)c2cc3sccc3n12 | . | . | . | . | .
Cc1cccc2cc(C(c3nnnn3CC3CCCO3)N3CCc4ccccc4C3)c(=O)[nH]c12 (centres undefined) | 3.2µM | . | . | 20µM | .
O=C(NCCN1CCNCC1)c1ccccn1 | 45µM | 1.1µM | . | ? | ?
Nc1c(C(=O)N/N=C/c2ccc(OCc3ccccc3)cc2)cnn1-c1ccccc1 | / | . | . | . | ?
c1cc(CNC2C3CC4CC(C3)CC2C4)ccn1 (centres undefined) | . | . | . | . | .
CCCCNc1nc2c(c(=O)n(C)c(=O)n2C)n1CC(O)COc1ccccc1C (centres undefined) | . | . | . | / | .
COc1cc(C(=O)CSc2nncn2C)cc(OC)c1OC | 39.8µM | . | . | ? | ?
Nc1nc2c(s1)COc1ccccc1-2 | 31.6µM | . | ? | 15.8µM | .
O=C1CC(N2CCCc3ccccc32)C(=O)N1c1ccccc1 (centres undefined) | 40µM | . | . | . | .
Cc1cc2occ(CC(=O)NC3CCCc4ccccc43)c2cc1C (centres undefined) | . | . | . | . | .
COc1cc(NC(=O)C/C(C)=N/NC(=O)C(OC)c2ccccc2)c(OC)cc1Cl (centres undefined) | . | . | . | . | .
COc1ccc(-n2c(=O)c3c4c(sc3n3c(SC(C)C)nnc23)COC(C(C)C)C4)cc1 (centres undefined) | . | . | . | / | .
Cc1nc2ncccn2c1-c1csc(Nc2ccc(N(C)C)cc2)n1 | 7.9µM | 28µM | ? | ? | 32µM
O=C(Nc1cccc(CNCCc2c[nH]c3ccccc23)c1)c1ccccc1Cl | 28µM | 45µM | . | ? | 50µM
CC/C=C\C/C=C\C/C=C\C/C=C\C/C=C\C/C=C\CCC(=O)O | 7.1µM | / | / | 79µM! | /
O=C(CCNC(=O)N1CCn2c1nc1ccccc12)NCc1ccc(Cl)cc1 | . | . | . | . | .
COc1ccccc1-c1noc(CCC(=O)Nc2ccc(C)cc2C)n1 | ? | . | . | / | .
C=CCN(CC=C)S(=O)(=O)c1ccc2nc(NC(=O)C3CCCO3)sc2c1 (centres undefined) | 1.26µM | . | . | . | .
CCN1CCCC(Sc2nc3c([nH]2)c(=S)n(C)c(=O)n3C)C1 (centres undefined) | ? | . | . | ? | .
CN(Cc1ccccc1)C(=S)NC(=O)c1cccs1 | 39.8µM | . | . | . | ?
Cc1cccc(NC(=O)Cn2c(=O)n(Cc3ccc4c(c3)OCO4)c(=O)c3oc4ccccc4c32)c1C | . | . | . | / | .
Cc1ccc(C(=O)NCC(=O)NCCCc2ccccc2)s1 | ? | . | . | . | .
SMILES | G9a block | JMJD2A Tudor inh | HP1b binding inh | Sfp inh | BAZ2B inh
O=C1CN(C(=O)CN2CCOCC2)C(c2ccccc2)c2cc(Br)ccc2N1 (centres undefined) | ? | . | . | . | .
O=C(NC(=S)Nc1cccc2cc(O)ccc12)c1ccco1 | 15.8µM | . | . | . | ?
Cc1nn(-c2ccccc2)c(C)c1/C=N/N1CCN(Cc2ccccc2)CC1 | 17µM | / | / | . | /
COc1ccc(NC(=S)NC(NC(=O)c2ccc(Cl)cc2Cl)C(Cl)(Cl)Cl)c([N+](=O)[O-])c1 (centres undefined) | ? | ? | ? | . | ?
Cc1nc(SCC(=O)NCc2ccccc2)c2oc3ccccc3c2n1 | . | . | . | . | .
COC(=O)c1c(NC(=O)c2ccccc2)sc(C(N)=O)c1C | . | . | . | . | .
C1=C(CCNc2nnnn2-c2ccccc2)CCCC1 | . | 50µM | . | . | .
COc1ccc([C@]23Cc4cc(C#N)ccc4[C@H](O2)c2c(cc(C)n(Cc4ccccc4)c2=O)O3)cc1 | / | / | / | . | .[22.9 µM]
CCOC(=O)c1c(NC(=O)/C=C/C(=O)O)sc(C)c1-c1ccc(F)cc1 | . | . | . | 50.1µM | .
N#CCC(=O)NNc1c([N+](=O)[O-])cc(C(F)(F)F)cc1[N+](=O)[O-] | 50.1µM | ? | ? | . | 50.1µM
CC(C)C[C@@H](CN1CCCC1CN1C(=S)NC[C@@H]1Cc1ccc(O)cc1)N1C[C@H](Cc2ccc(O)cc2)N(CC2CCCCC2)C1=S (some centres undefined) | / | 40µM | . | / | /

Source: PubChem BioAssay (National Center for Advancing Translational Sciences (NCATS))
